GRIN3A LBD mod: modulates the human NR3A ligand-binding domain; NR3A LBD differential scanning fluorimetry, Tm shift; 0% = protein alone, 100% = glycine-bound protein; Tm shift relative to glycine control, % at 25 µM; 2.5% of 340,000 active; AID 1259313;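 active means melting temperature shift of at least 10% of the positive control shift, at one fixed dose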
Mdm2-MdmX inh: human Mdm2/MdmX binding inhibition; SaOS-2 split-luciferase Mdm2/MdmX complementation, luminescence; 3% of 330,000 active; O15151+Q00987; inhibition, % at 8 µM;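 active means inhibition of at least 50% at 8 µM in the primary screen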
Target sequence (O15151 whole entry, looked up): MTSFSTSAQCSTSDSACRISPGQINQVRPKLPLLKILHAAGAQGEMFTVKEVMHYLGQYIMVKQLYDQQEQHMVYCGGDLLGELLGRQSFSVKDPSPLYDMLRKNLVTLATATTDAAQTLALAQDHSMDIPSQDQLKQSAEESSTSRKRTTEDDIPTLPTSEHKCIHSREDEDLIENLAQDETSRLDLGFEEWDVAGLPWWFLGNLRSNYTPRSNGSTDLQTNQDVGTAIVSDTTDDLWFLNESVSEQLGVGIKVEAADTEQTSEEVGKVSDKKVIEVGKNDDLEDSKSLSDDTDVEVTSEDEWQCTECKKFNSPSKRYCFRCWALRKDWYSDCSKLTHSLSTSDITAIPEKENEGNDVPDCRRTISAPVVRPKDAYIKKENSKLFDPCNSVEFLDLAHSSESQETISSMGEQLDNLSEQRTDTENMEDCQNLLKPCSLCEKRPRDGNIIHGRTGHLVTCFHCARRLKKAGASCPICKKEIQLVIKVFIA
Target sequence (Q00987 whole entry, looked up): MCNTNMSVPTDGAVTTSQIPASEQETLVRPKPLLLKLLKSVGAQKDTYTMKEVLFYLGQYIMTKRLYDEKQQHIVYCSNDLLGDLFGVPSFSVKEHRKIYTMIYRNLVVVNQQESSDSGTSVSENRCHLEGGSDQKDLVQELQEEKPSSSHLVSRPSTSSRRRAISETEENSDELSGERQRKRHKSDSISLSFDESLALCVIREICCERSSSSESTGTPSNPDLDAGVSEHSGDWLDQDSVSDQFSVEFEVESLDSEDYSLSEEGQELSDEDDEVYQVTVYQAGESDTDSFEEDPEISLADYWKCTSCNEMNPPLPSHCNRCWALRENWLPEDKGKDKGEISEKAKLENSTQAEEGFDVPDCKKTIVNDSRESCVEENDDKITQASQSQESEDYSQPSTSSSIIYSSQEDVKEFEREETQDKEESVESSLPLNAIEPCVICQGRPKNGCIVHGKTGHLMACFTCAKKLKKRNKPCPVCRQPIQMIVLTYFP
MPTP inh: inhibitors of mitochondrial permeability transition pore | 1.4% of 360,000 active | isolated mouse mitochondria, Ca2+ swelling absorbance, 30 min | inhibition, % at 10 µM;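 active means inhibition of 50% or more, scaled per plate between neutral and stimulator controls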
Beta apoptosis: blocks beta cell apoptosis | INS-1E cytokine-induced death, ATP luminescence, 48 h; percent of positive-control rescue, neutral wells zero | protection from apoptosis, % (concentration not given with the values) | 0.8% of 300,000 active | AID 435005;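 active means Every replicate reaches about 75%, or at least half do and their mean reaches it too, limit read from the data; inconclusive means At least half of replicates reach the limit but their mean does not; inactive means Under half of replicates reach the limit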;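 further: higher means more ATP so stronger rescue from cytokine killing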
CSC inhib: cancer stem cell inhibition; cancer stem cell-like cells viability, luminescence; inhibition, % at 7.5 µM; 1.1% of 300,000 active; in the data active means inhibition above about 75%; inconclusive means no clear call, values can overlap the other calls; tested in HMLE shEcad cells
SKKanGAS inh: SKKanGAS growth inhibition; S. pyogenes SKKanGAS, kanamycin growth, BacTiter-Glo, 6 h; inhibition, % at 7.5 µM; 1.3% of 300,000 active;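 active means mean replicate score, as percent of positive control median, at least 50; inconclusive means mean below 50 but one replicate at or above 50; inactive means mean and every replicate below 50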;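 further: strain carries kanamycin resistance gene driven by streptokinase promoter and grows in 40 µg/ml kanamycin; loss of luminescence reflects streptokinase promoter inhibition or plain growth inhibition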
Large screens that a line does not name were inactive; ! = not confirmed by another sample. In the library only some 6.9% were active in any assay of this set; here they are far more common.

CCCCC1CCC(C(=O)N(C)CC(=O)Nc2cccc(F)c2)CC1 (stereo not drawn)	none
O=C(NCCNC(=O)Nc1ccc(Cl)cc1)Nc1ccc(Cl)cc1	GRIN3A LBD mod 22 (no result: Mdm2-MdmX inh, Beta apoptosis, CSC inhib, SKKanGAS inh)
CC1Cc2ccccc2N1C(=O)COC(=O)c1ccc(N(C)C)cc1 (stereo not drawn)	none (no result: SKKanGAS inh)
N#CC(C(=O)C12CC3CC(CC(C3)C1)C2)c1nc2ccccc2[nH]1 (stereo not drawn)	SKKanGAS inh 80
COc1ccccc1Nc1nc(-c2sc(NC(=O)c3ccc([N+](=O)[O-])cc3)nc2C)cs1	none (no result: GRIN3A LBD mod, MPTP inh)
O=C(COC(=O)c1cccnc1Cl)c1ccc(OC(F)F)cc1	none
CN(C)C(CNS(=O)(=O)c1ccc2ccccc2c1)c1ccccc1 (stereo not drawn)	CSC inhib 81.6
COc1cc(/C=C(/NC(C)=O)C(=O)O)cc(Cl)c1OCc1ccc(Br)cc1	none
COc1ccccc1N1CCN(C(=O)CCCNC(=O)Cn2cnc3sc(C)c(C)c3c2=O)CC1	none
Cc1ccc(/C=N/Nc2nc3ccccc3[nH]2)s1	none
CCOC(=O)C(C)CC(C)C(=O)N1CCOCCOCCN(C(=O)C(C)CC(C)C(=O)OCC)CCOCC1 (stereo not drawn)	none (no result: CSC inhib)
Cc1cccc(Cc2cnc(N3C(=N)SC(c4ccccc4)C3=O)s2)c1 (stereo not drawn)	SKKanGAS inh 106
Cc1cc(C)c(OCC(=O)Nc2ccccc2N2CCCCC2)c(C)c1	SKKanGAS inh 80
CC(=O)Nc1ccc(OCC(O)Cn2c3ccccc3c3ccccc32)c(C)c1 (stereo not drawn)	CSC inhib 78
CC(C)c1ccc(NC(=O)CSc2nc(=O)n(CCCN3CCOCC3)c3c2CCCC3)cc1	none (no result: Beta apoptosis)
CN(C)Cc1c(C(=O)N/N=C/c2ccoc2)nnn1-c1nonc1N	none
O=C(N/C(=C\c1cccc(Br)c1)C(=O)N1CCOCC1)c1ccco1	none
C=CCn1c(O)c(N=Nc2ccccc2O)c2ccccc21	GRIN3A LBD mod 15, CSC inhib 96 (no result: SKKanGAS inh)
CCC(C(=O)N1CCN(Cc2ccc3c(c2)OCO3)CC1)n1c(=O)[nH]c2ccccc2c1=O (stereo not drawn)	none
COc1ccc(S(=O)(=O)c2nnn(-c3cccc(Cl)c3)c2N)cc1	GRIN3A LBD mod 19
Cc1cc(C)c(NC(=O)CCc2c(C)noc2C)c(C)c1	none (no result: SKKanGAS inh)
Cc1cccc(NCC(=O)N/N=C\c2cccc(Oc3ccccc3)c2)c1	SKKanGAS inh 58
CCCc1c(C(=O)N/N=C/c2ccc(OC)c(OCc3ccccc3)c2)nnn1-c1nonc1N	GRIN3A LBD mod 37
O=C(Nc1ccc(C(F)(F)F)cc1)c1cc(S(=O)(=O)NCC2COc3ccccc3O2)ccc1F (stereo not drawn)	GRIN3A LBD mod 32, SKKanGAS inh inconclusive
COC(=O)c1sccc1NC(=O)CC1C(=O)NCCN1C(=O)c1ccc(N(C)C)cc1 (stereo not drawn)	none
Cc1ccc(C(=O)/C=C/Nc2ccc3c(c2)OCO3)cc1	GRIN3A LBD mod 17 (no result: Beta apoptosis)
COc1ccc(COC(=O)N/N=C/c2cccs2)cc1	GRIN3A LBD mod 32 (no result: Beta apoptosis)
C/C(=N\NC(=O)c1c(Cl)c(C)nn1C)c1cccc(NC(=O)c2cccc(F)c2)c1	SKKanGAS inh 55.4
O=C(N/N=C\c1ccc(-c2ccc([N+](=O)[O-])cc2)o1)C1COc2ccccc2O1 (stereo not drawn)	GRIN3A LBD mod 25
CCCNC(=O)CN1CCC(c2nc3ccccc3[nH]2)CC1	none
COc1cccc(OC)c1C(=O)NCCc1ccccc1	none
Cn1cccc1CN1CCC[C@]2(N[C@H](c3ccc(C(F)(F)F)cc3)[C@@H]3C(=O)N(Cc4ccccc4)C(=O)[C@@H]32)C1=O	none (no result: GRIN3A LBD mod, Mdm2-MdmX inh, Beta apoptosis, CSC inhib, SKKanGAS inh)
C(=N\Nc1nc2ccccc2[nH]1)/c1c[nH]c2ccccc12	GRIN3A LBD mod 15, Beta apoptosis 119, SKKanGAS inh 64
COc1cc(OC)cc(C(=O)Nc2cccc(-c3ccc(N4CCOCC4)nn3)c2)c1	SKKanGAS inh 55 (no result: CSC inhib)
CC1(C)CCCC2(C)C1CCC1(C)OC(=O)CCC12 (stereo not drawn)	none (no result: GRIN3A LBD mod, Mdm2-MdmX inh, Beta apoptosis, CSC inhib, SKKanGAS inh)
Cc1ccc(-c2noc(CCC(=O)N3CCN(c4cc(C)ccc4C)CC3)n2)cc1	none (no result: Beta apoptosis, CSC inhib, SKKanGAS inh)
O=C(Nc1ccc(C(=O)NC2CCCCC2)cc1)c1cccnc1	Beta apoptosis 100
Cc1cccc(NC(=O)c2cccc(NS(=O)(=O)c3ccc(Cl)cc3)c2)c1	GRIN3A LBD mod 12
COc1ccc(NC(=O)c2cc(-c3ccccc3Cl)on2)cc1	GRIN3A LBD mod 37
c1nc(NCc2ccc3c(c2)OCO3)c2cc(-c3ccc4c(c3)OCCO4)ccc2n1	Beta apoptosis 99 (no result: CSC inhib, SKKanGAS inh)
Fc1ccc(CN(Cc2ccccc2)C(c2cccs2)c2nnnn2C2CCCCC2)cc1 (stereo not drawn)	Beta apoptosis 94
CN(C)S(=O)(=O)c1ccc(NC(=O)c2ccccn2)cc1	none
COc1ccc(NC(=O)Nc2cccc3c2O[C@H](CN(C)S(=O)(=O)c2cn(C)cn2)[C@@H](C)CN([C@H](C)CO)C3=O)cc1	GRIN3A LBD mod 16 (no result: SKKanGAS inh)
CCCn1nnnc1NC(=O)c1ccc2ccccc2c1	SKKanGAS inh 90
COc1cc(/C=C2/C(=O)N(c3cccc(Br)c3)N=C2C)cc(OC)c1O	GRIN3A LBD mod 15
COCC(=O)Nc1cc(Cl)ccc1C	none (no result: CSC inhib)
O=C(Nc1ccc(Cl)cc1)Nc1cccc2nsnc12	GRIN3A LBD mod 21
CCCCN1C[C@H](Cc2ccccc2)[C@@H](CC(=O)NC)C1=O	none (no result: GRIN3A LBD mod, Mdm2-MdmX inh, Beta apoptosis, CSC inhib, SKKanGAS inh)
COc1ccc(Nc2ncnc3ccccc23)cc1	none (no result: Beta apoptosis)
CC1CCC2C(=O)N(c3ccc(NC4CCCCC4)c([N+](=O)[O-])c3)C(=O)C2C1 (stereo not drawn)	CSC inhib 76
FC(F)(F)c1cnc(-c2cnc(-c3ccccn3)nc2)c(Cl)c1	SKKanGAS inh 56
CCc1nc2c(OCc3ccc(F)cc3)cccn2c1N(C)C(=O)CC(C)C	none (no result: GRIN3A LBD mod, Mdm2-MdmX inh, Beta apoptosis, CSC inhib, SKKanGAS inh)
CC(=O)Nc1oc(-c2cccc3ccccc23)nc1C#N	none (no result: SKKanGAS inh)
CC(C)OC(=O)c1cc(C(=O)c2cc(Br)ccc2O)coc1=N	none
Cc1c(C(=O)Nc2ccc3c(c2)OCCO3)sc2nc(-c3ccccc3)cn12	GRIN3A LBD mod 27, SKKanGAS inh 70
Cc1c(Cc2ccccc2)c(=O)oc2c(C)c(OCC(=O)Nc3ccc(C#N)cc3)ccc12	none
O=C(Nc1ccc(NC(=O)c2cccnc2Cl)cc1)c1cccc(Cl)c1	GRIN3A LBD mod 22
COc1ccccc1N1CC(C)(C)C(=O)N(C(=O)c2ccc(Cl)cc2)C1=S	Beta apoptosis 85
OCCN1CCN(CCCc2c3c(cc4c2CCC4)CCC3)CC1	CSC inhib 95
O=C(c1cc(-c2ccncc2)nc2ccccc12)N1CCN(S(=O)(=O)/C=C/c2ccccc2)CC1	none
CCOC(=O)c1sc(N)c(C(=O)OC)c1C	none
CCC(C)Sc1ccc(-c2nc3cnccn3c2NC2CCCCC2)cc1 (stereo not drawn)	CSC inhib 126, SKKanGAS inh 93
Cc1cc(NN)nc(Cc2ccccc2)n1	none
CCN(CC)CCNC(=O)c1nn(-c2ccc(Cl)cc2)c2c1CCc1cc(OC)ccc1-2	none (no result: Mdm2-MdmX inh, Beta apoptosis, CSC inhib, SKKanGAS inh)
C/C(=N\NC(=O)COc1ccc(C)cc1C(C)C)c1cc2ccccc2o1	SKKanGAS inh 57 (no result: CSC inhib)
O=C(c1cc(-c2cccc(Cl)c2)nc2ccccc12)N1CCN(c2ccccn2)CC1	Beta apoptosis 96
COc1ccc(S(=O)(=O)N2CCOCC2)cc1NC(=O)CCNC(=O)c1ccc([N+](=O)[O-])cc1	none (no result: CSC inhib, SKKanGAS inh)
O=C(CCc1ccccc1)NNC(=S)NC(=O)c1ccccc1	SKKanGAS inh 64
